This is an account of results in the supplement of paper PMC9337992.

Molecules are shown by their SMILES. ± gives the standard deviation of the averaged measurements.

The test system of this assay is MDAMB436. The experiment in a line: cell proliferation (confluence) relative to DMSO control; higher = less growth inhibition. The following applies: 5 uM; 6 d. The protocol:
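Epigenetic chemical probe screen: 15 TNBC cell lines, 500 cells per well in 384-well plates, treated with 5 uM of each of 36 SGC probes for 6 d. Confluency was imaged by IncuCyte ZOOM and normalised to DMSO control wells. Four replicate wells per compound.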
On to `COc1c(C)cc(NC(=O)c2nn(Cc3ccc(F)cc3)c3c2CN(C(=O)c2ccc[nH]2)C[C@]3(C)C(N)=O)cc1C`, for which the cell proliferation is 69.4 ± 14%.
`O=C(NCC(=O)N1CCCC1)Nc1ccc2cnccc2c1`: the cell proliferation was found to be 79.4 ± 7.8%.
In the case of `CCn1cc(-c2cccc(C(F)(F)F)c2)c2sc(C(=N)NC3CCS(=O)(=O)CC3)cc2c1=O`, the cell proliferation was determined as 50.4 ± 30%.
In turn, `COc1cc(-c2cn(C)c(=O)c3cnccc23)c(OC)cc1CN(C)C` gave a cell proliferation of 77.2 ± 7.8%.
`CC(C)Oc1ccc(-c2c[nH]cc2CN(C)CCO)cc1` gave a cell proliferation of 84.9 ± 4.5%.
Take `CCC(=O)N1CCOc2c(cc(-c3ccc(OC)c(OC)c3)cc2OC[C@H]2CCCN(C)C2)C1`: the cell proliferation was found to be 72.3 ± 4.5%.
Regarding `CCOC(=O)CCNc1cc(N2CCc3ccccc3CC2)nc(-c2cccnc2)n1`, the cell proliferation was found to be 94.2 ± 5.3%.
As for `COc1ccccc1S(=O)(=O)Nc1ccc2c(c1)CN(C)C(=O)N2`, the cell proliferation stood at 57 ± 5.5%.
Molecule `CC(C)Oc1ccc(-c2c[nH]cc2CN(C)CCN)cc1` came in with a cell proliferation of 59.9 ± 20%.
Regarding `COc1cc2c(NC3CCN(C(C)C)CC3)nc(C3CCCCC3)nc2cc1OCCCN1CCCC1`, the cell proliferation is 99.08 ± 0.28%.
The value for `CC[C@H](C)n1cc(C)c2c(C(=O)NCc3c(C)cc(C)[nH]c3=O)cc(-c3ccc(N4CCNCC4)nc3)cc21` was 89.7 ± 1.7%; that for `CCCc1cc(C)[nH]c(=O)c1CNC(=O)c1cc(-c2ccnc(N3CCN(C)CC3)c2)cc2c1cnn2C(C)C` was 90.2 ± 6.6%.
In the case of `CNCCN1CCC(OCc2ccccc2)CC1`, the cell proliferation is 76.5 ± 6.8%.
Next, `CCOC(=O)CCNc1cc(N2CCc3ccccc3CC2)nc(-c2ccccn2)n1`: 16.1 ± 3%.
Molecule `CCCc1cc(C)[nH]c(=O)c1CNC(=O)c1cc(-c2ccc(N3CCN(C(C)C)CC3)nc2)cc2c1cnn2C(C)C` returned a cell proliferation of 71.1 ± 4.1%.
The molecule `Clc1cc2c(NC3CCCC3)nnc(-c3ccncc3)c2cc1Cl` had a cell proliferation of 93.5 ± 1.4%.
With `O=C(/C=C/N1C[C@H]2C[C@@H]1CN2c1ccccn1)c1ccccc1O`, the cell proliferation amounted to 95.4 ± 3.6%.
The molecule `O=C([C@@H](Cc1cccc(C(F)(F)F)c1)NS(=O)(=O)c1cc(F)c2c(c1)CCNC2)N1CCCC1` displayed a cell proliferation of 84.5 ± 12%.
`O=C(c1ccc(C(=O)N2CCC(N3CCCC3)CC2)c(Nc2ccccc2)c1)N1CCC(N2CCCC2)CC1` registered a cell proliferation of 95.2 ± 2.8%.
With `COc1cc2c(cc1OCCCN1CCCC1)N=C(N)C21CCC1`, the cell proliferation is 95.3 ± 6%.
Next, `Cc1cc(=O)n(C)c2cc(N3C(=O)CC[C@H](NS(=O)(=O)CC(C)C)[C@H]3c3ccc(Cl)cc3)ccc12`: 73.3 ± 14%; `CN(C)[C@H]1CN(C2CCc3cccc(F)c32)C[C@@H]1c1ccc(N2CCN(S(C)(=O)=O)CC2)cc1` (some centres not stated): 93.7 ± 2.8%.
In turn, `COc1ccc(CCc2nc3cc(-c4c(C)noc4C)ccc3n2C[C@H](C)N2CCOCC2)cc1Cl` came in with a cell proliferation of 57.3 ± 19%.
The molecule `Cn1cc(CCn2cnc(-c3cnn(C)c3)c2-c2ccc(C#N)cc2)cn1` displayed a cell proliferation of 83.2 ± 14%.
`COc1ccccc1C(=O)Nc1cc2c(cc1N1CCCC1)n(C)c(=O)n2C` came in with a cell proliferation of 77 ± 3.6%.
On to `CC(C)N(CCCNC(=O)Nc1ccc(C(C)(C)C)cc1)C[C@H]1O[C@@H](n2cc(Br)c3c(N)ncnc32)[C@H](O)[C@@H]1O`, for which the cell proliferation turned out to be 90.4 ± 6.8%.
As to `CCN(C(=O)CO)[C@H]1CN(/C(=N\C#N)Nc2cccc(OC(F)F)c2)N=C1c1ccc(Cl)c(Cl)c1`, the cell proliferation is 93.5 ± 3.8%.
`CCCOc1ccn2c(C(C)=O)cc(-c3ccccc3S(C)(=O)=O)c2c1` showed a cell proliferation of 81.7 ± 14%.
Take `Cc1nnc2c3ccccc3c(N[C@@H](C)[C@H](c3ccccc3)N(C)C)nn12` [L-moses]: the cell proliferation turned out to be 80.8 ± 11%.
Consider `CCCc1cc(C)n(C)c(=O)c1CN(C)C(=O)c1cc(-c2ccc(N3CCN(C(C)C)CC3)nc2)cc2c1cnn2C(C)C`, for which the cell proliferation is 96.6 ± 3.2%.
The molecule `O=C(NC[C@H](O)CN1CCc2ccccc2C1)c1ccnc(NC2CCC2)c1` returned a cell proliferation of 57.5 ± 18%.
`COc1cc(C#N)ccc1S(=O)(=O)Nc1ccc2c(c1)cc(C)c(=O)n2C` showed a cell proliferation of 75.5 ± 5.1%.
